Measured values from PubChem BioAssay (NCI).
Compounds without any hit were thinned out: in the full panel of roughly 83,000, 20% have a hit.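 Step 1: grow cells in 96-well plates. Step 2: add test compound at a single concentration. Step 3: incubate 48 h. Step 4: record percent growth.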 Calls of active or inactive are those of the source. The calls were made as follows: active = growth percent below 10; inactive = the rest.

What follows are compounds tested on DU-145 prostate (assay: NCI-60 one-dose screen, 48 h (100 = growth as untreated, 0 = no growth, -100 = all killed)). Details: 10 µM unless noted.

Structure (SMILES) | growth
C=CCC(=O)N[C@H](/C=C/C(=O)O)Cc1ccc(-c2cc(Cl)cc(Cl)c2)cc1 | 106% (inactive)
CCN1CCN(c2cc(C)nc(N(CCCNc3ccnc4cc(Cl)ccc34)Cc3cccs3)n2)CC1 | 26.4% (inactive)
COC(=O)CCCNc1c(-c2c(O)c(O)cc3c(O)c(-c4c(C)cc5c(-c6nc7ccccn7c6NCCCC(=O)OC)c(O)c(O)cc5c4O)c(C)cc23)nc2ccccn12 | 29.6% (inactive)
Cn1ncc(Cl)c1-c1cc(C(=O)N[C@H](CN)Cc2ccc(F)c(F)c2)oc1Cl | 19.1% (inactive)
O=c1[nH]c(N2CCOCC2)nc2scc(-c3ccccc3)c12 | 107% (inactive)
Cc1cc2c(-c3nc4ccccn4c3NC3CCCCC3)c(O)c(O)cc2c(O)c1-c1c(C)cc2c(-c3nc4ccccn4c3NC3CCCCC3)c(O)c(O)cc2c1O | 32.3% (inactive)
CC(C)C1CCC(C)C(C2(C#N)C(N)=NC(N)=C2C#N)C1=O (centres undefined) | 102% (inactive)
Cc1cc(N2CCCC2)nc(N(CCCNc2ccnc3cc(Cl)ccc23)Cc2ccc3c(c2)OCO3)n1 | 27.9% (inactive)
[2H]C1([2H])[C@H](C)O[C@H](C)C([2H])([2H])N1c1ccc(NC(=O)c2cccc(-c3ccc(OC(F)(F)F)cc3)c2C)cn1 | 80.1% (inactive)
Cc1cc2c(-c3nc4ccccn4c3NC34CC5CC(CC(C5)C3)C4)c(O)c(O)cc2c(O)c1-c1c(C)cc2c(-c3nc4ccccn4c3NC34CC5CC(CC(C5)C3)C4)c(O)c(O)cc2c1O | 19.2% (inactive)
CC[C@H](Nc1ncnc2nc[nH]c12)c1nc2cccc(F)c2c(=O)n1-c1ccccc1 | 62.4% (inactive)
COC(=O)C1=C(C(=O)OC)C23C=C(C)C1C2=C(C)C1(CC1)[C@@](C)(O)C3=O (some centres undefined) | 2.57% (active)
c1ccc2c(c1)CCN(NCCN1CCCC1)C2 | 110% (inactive)
Cc1cc(N(CCNc2ccnc3cc(Cl)ccc23)Cc2cccs2)nc(Cl)n1 | 23.9% (inactive)
COc1cc(-c2nc(C(=O)Nc3ccc(C)cc3)nn2-c2ccc(F)c(F)c2)cc(OC)c1OC | 100% (inactive)
O=C(Cn1c(=O)ccn(CCCCCCCCOc2ccc(Br)cc2)c1=O)Nc1ccc(Oc2ccc(Cl)cc2)cc1 | 73.7% (inactive)
Cc1ccc(-c2cc3c(SCC(=O)Nc4cc(C(F)(F)F)ccc4Cl)nccn3n2)cc1 | 25.6% (inactive)
CCCc1cc2cc(-n3nc(C)c4c3CC(C)(C)CC4=O)cc(NC3CCC(O)CC3)c2c(=O)[nH]1 (centres undefined) | 38.8% (inactive)
COc1ccc(C(=O)c2cc(OC)c(OC)c(OC)c2)cc1/C=C/C(=O)c1ccc(F)cc1 | 85.5% (inactive)
CC(C)=CCc1cc2c(cc1O)C1=C(C(=O)C3=C(C1=O)S(=O)(=O)CCN3)C(C=C(C)C)O2 (centres undefined) | -97.1% (active)

Structure (SMILES) | growth
CN1CCN(c2nc(NCCNc3ccnc4cc(Cl)ccc34)c3ccccc3n2)CC1 | 34.6% (inactive)
COc1ccc(CCCc2c3[n+](cc4c(OC)c(OC)ccc24)CCc2cc4c(cc2-3)OCO4)cc1 | 79.3% (inactive)
N#Cc1cc2[nH]c3ccc(OC(F)(F)F)cc3c2oc1=O | 99.4% (inactive)
CCN1CCN(CCCN(C[C@H]2Cc3ccccc3CN2)[C@H]2CCCc3cccnc32)CC1 | 96.7% (inactive)
Clc1ccc2c(NCCCNCc3ccc4c(c3)OCO4)ccnc2c1 | 58.1% (inactive)
Cc1cc(N2CCOCC2)nc(N(CCNc2ccnc3cc(Cl)ccc23)Cc2cccs2)n1 | 42% (inactive)
CCN1CCN(c2cc(C)nc(N(CCCNc3ccnc4cc(Cl)ccc34)Cc3ccc4c(c3)OCO4)n2)CC1 | 20.1% (inactive)
COc1cc(-c2cc(-c3ccc(Nc4ccnc5cc(Cl)ccc45)cc3)nc(N3CCOCC3)n2)cc(OC)c1OC | 4.95% (active)
COC(=O)C1CCc2sc3ncnc(Nc4cn[nH]c4C(=O)Nc4ccc(CN5CCN(C)CC5)cc4)c3c21 (centres undefined) | -44.6% (active)
CO/C=C/C(=O)c1cc2cnc3c(=N)cc(NC(=O)C(C)C)c([nH]1)c23 | 4.45% (active)
CCN1CCN(c2nc(C)cc(N(CCNc3ccnc4cc(Cl)ccc34)Cc3ccc4c(c3)OCO4)n2)CC1 | 40.2% (inactive)
N#CC(C#N)=NO | 111% (inactive)
C=CC(=O)N(C)[C@H]1C[C@H]2OC(C)(C1OC)n1c3ccccc3c3c4c(c5c6ccccc6n2c5c31)C(=O)NC4 (some centres undefined) | 28.7% (inactive)
Cc1ccc(NC(=O)NC(=O)CSc2nc3ccccc3nc2C)cc1 | 85% (inactive)
C=CCn1c(=O)c2cnc(Nc3ccc(N4CCN(C)CC4)cc3)nc2n1-c1cccc(C(C)(C)O)n1 | 17.2% (inactive)
Clc1ccc2c(NCCNc3nc(N4CCCC4)nc4ccccc34)ccnc2c1 | 5.1% (active)
Clc1ccc(/C=C/c2cc(N3CCOCC3)c3cc(Cl)c(Cl)cc3n2)cc1 | 60.2% (inactive)
Nc1ncnc2c1ccn2-c1cccc(NC(=O)c2ccc(N3CCOCC3)c(C(F)(F)F)c2)c1 | 57.8% (inactive)
CC12O[C@H](C[C@@H](OC(=O)CCC(=O)O)[C@H]1O)n1c3ccccc3c3c4c(c5c6ccccc6n2c5c31)C(=O)NC4=O | 41.8% (inactive)
